A selection: hits, their analogues and other compounds. The true share with any hit is near 1.8%.
VDR inh: Inhibitors of the vitamin D receptor (VDR): qHTS; VDR-SRC2-3 peptide fluorescence polarization, 2 h; Potency, µM, most hits filed as inhibitors; 0.93% of 400,000 active
Target sequence (P11473 whole entry, looked up): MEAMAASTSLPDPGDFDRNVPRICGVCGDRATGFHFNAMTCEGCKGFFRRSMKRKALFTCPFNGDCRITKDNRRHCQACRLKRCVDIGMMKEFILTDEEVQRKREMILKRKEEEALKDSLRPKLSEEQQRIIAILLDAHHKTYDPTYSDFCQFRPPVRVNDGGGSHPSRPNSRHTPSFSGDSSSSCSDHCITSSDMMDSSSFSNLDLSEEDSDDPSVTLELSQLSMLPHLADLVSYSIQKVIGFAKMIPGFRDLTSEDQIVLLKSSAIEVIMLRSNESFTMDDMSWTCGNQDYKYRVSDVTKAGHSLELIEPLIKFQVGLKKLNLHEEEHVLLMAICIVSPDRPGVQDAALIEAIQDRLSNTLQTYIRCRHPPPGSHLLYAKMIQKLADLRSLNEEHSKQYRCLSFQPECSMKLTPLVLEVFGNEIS
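VDR–SRC2-3 interaction, FP format. Cmpds 23 nl via pintool, brief spin, 2 h ambient incubation.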
KAT2A inh: qHTS Assay for Inhibitors of GCN5L2 | AID 504327, 2011 | GCN5L2 HAT assay, ThioGlo1 CoA-SH fluorescence | 0.21% of 390,000 active | Potency, µM (top dose mostly 58.9 µM), most hits filed as inhibitors
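ThioGlo1-coupled HAT assay: 20nM GCN5L2, 70uM acetyl-CoA, 75uM H3(1-25) peptide, pH 7.5. Fluorescence read at 340/540nm at start and after 20 min at room temperature.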
rTrxR1 inhibitor: qHTS Assay for Inhibitors of Mammalian Selenoprotein Thioredoxin Reductase 1 (TrxR1): qHTS; recombinant rTrxR1, NADPH fluorescence consumption, selenite substrate; AID 588453, 2011; Potency, µM (doses to about 114 µM), hits mostly inhibitors; 1% of 390,000 active; Thioredoxin reductase 1, cytoplasmic (Rattus norvegicus), O89049; note: nearly all actives have a fitted effect of over 65% in size
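Rat TrxR1 (90 nM in the dispensed reagent) was pre-reduced with 400 uM NADPH for 5 min at room temperature, then incubated with compound for 15 min. After 400 uM selenite was added, NADPH fluorescence (Ex 340/Em 450 nm) was followed for 8 min.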
TrxR1 substrate: qHTS Assay for Substrates of Mammalian Selenoprotein Thioredoxin Reductase 1 (TrxR1): qHTS | 0.01% of 390,000 active | Potency, µM (titrated, usually from 114 µM) | AID 588456, 2011 | Thioredoxin reductase 1, cytoplasmic (Rattus norvegicus), O89049 | purified TrxR1 substrate turnover, NADPH consumption readout; note: nearly all actives have a fitted effect of over 50% in size
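Rat TrxR1, dispensed at 90 nM, was prereduced with 400 uM NADPH (final) for 5 min at ~22 deg C, then incubated with compound 15 min before 400 uM selenite. A first-read NADPH fluorescence drop versus no-compound background flagged substrates.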
Each line names hits and unclear results; the compound was inactive in the other large screens; ! = a repeat was not active. Calls come from the whole dose curve; as a rule, active = well fitted curve in the direction sought with a large enough effect; inconclusive = small, poorly fitted or top-dose-only effect, or another doubt; inactive = no such curve, though single readings can be large; an effect the other way counts as inactive or inconclusive.

Cc1ccccc1C(=O)Nc1cccc(NC(=O)c2ccc(C(C)(C)C)cc2)c1	VDR inh 50µM
CCCCc1ccc(NC(=O)Cn2nnc3sc4c(c3c2=O)CCC(C)C4)cc1 (configuration not stated)	none
CCn1c2ccccc2c2cc(NC(=O)c3ccc(Br)o3)ccc21	VDR inh 50µM, rTrxR1 inhibitor 18µM
Oc1ccc(CN2CCCc3ccccc32)c2cccnc12	VDR inh 79µM, rTrxR1 inhibitor 1.3µM
O=C(C[n+]1ccncc1)c1cccc([N+](=O)[O-])c1	rTrxR1 inhibitor inconclusive (no result: VDR inh, KAT2A inh)
COc1cccc(-c2nc(CS(=O)CC(=O)NCCc3ccccc3)c(C)o2)c1 (configuration not stated)	rTrxR1 inhibitor 28µM
COc1ccc(C2NC(=O)NC(O)(C(F)(F)F)C2C(=O)c2ccccc2)cc1OC (configuration not stated)	rTrxR1 inhibitor 28µM
O=C(O)c1cccc(S(=O)(=O)Nc2ccc3oc(=O)sc3c2)c1	VDR inh 89µM, KAT2A inh inconclusive
O=C1C=CC(=O)N1c1cccc2cccnc12	rTrxR1 inhibitor 56µM (no result: KAT2A inh)
CCn1c(=O)cc(SCC(=O)N2CCN(c3cc(C)ccc3C)CC2)c2ccccc21	none
Cc1cccc(NC(=O)C2CCC(CNS(=O)(=O)c3ccc(Br)s3)CC2)c1 (configuration not stated)	none
O=C(O)c1cccc(S(=O)(=O)Nc2ccc3[nH]c(=O)[nH]c3c2)c1	none
Cc1ccc2c(c1)sc(C)[n+]2CCCS(=O)(=O)[O-]	VDR inh 28µM
CC(=O)Oc1c(C)cc(O)c2ccccc12	none (no result: VDR inh, rTrxR1 inhibitor, TrxR1 substrate)
COCCCNc1oc(COc2ccc(Cl)cc2Cl)nc1C#N	VDR inh inconclusive, rTrxR1 inhibitor 25µM
CCN(C(=O)CSc1nnc(-c2cc(OC)c(OC)c(OC)c2)o1)c1ccccc1	rTrxR1 inhibitor 45µM
CCCCCCCC1CC(/C(C)=N/NC(N)=O)OC1=O (configuration not stated)	VDR inh 45µM
c1csc(CNc2ccnc(-c3ccoc3)n2)c1	VDR inh 22.4µM (no result: rTrxR1 inhibitor, TrxR1 substrate)
CCOC(=O)C1=C(CC)OC(N)=C(C#N)C1c1ccc(NC(C)=O)cc1 (configuration not stated)	rTrxR1 inhibitor 45µM
COc1ccc(CNC(=O)c2sc3nc4c(c(C(F)(F)F)c3c2N)CCC4)cc1OC	VDR inh 40µM
CC(C)c1nnc(NC(=O)CS(=O)(=O)Cc2ccccc2)s1	none
O=C(Nc1cccc(C(=O)Nc2ccc(S(=O)(=O)O)c3cc(S(=O)(=O)O)cc(S(=O)(=O)O)c23)c1)Nc1cccc(C(=O)Nc2ccc(S(=O)(=O)O)c3cc(S(=O)(=O)O)cc(S(=O)(=O)O)c23)c1	VDR inh inconclusive, KAT2A inh inconclusive, rTrxR1 inhibitor inconclusive
CCCSCCCNC(=O)c1cc2n(n1)CCCN(Cc1ccc(C)cc1)C2=O	none
COc1cc(C(=O)Nc2ccc3oc(-c4ccc(C)c(Br)c4)nc3c2)cc(OC)c1OC	none
COc1ccc(C2C(C#N)=C(N)Oc3cc(O)ccc32)cc1C (configuration not stated)	rTrxR1 inhibitor 16µM
O=C(O)c1ccc2c(=O)n(Cc3ccccc3)c(SCc3ccc([N+](=O)[O-])cc3)nc2c1	VDR inh 79µM, rTrxR1 inhibitor inconclusive
Cc1c(Br)cc(C(=O)NCc2ccco2)c(C)c1C	none
CCOc1cc(/C=C2\SC(=O)N(CC(=O)Nc3ccccc3F)C2=O)cc([N+](=O)[O-])c1O	VDR inh inconclusive
O=C(NC1CCCCC1)c1nn2c(C(F)(F)F)cc(-c3ccco3)nc2c1Br	none
NS(=O)(=O)C#Cc1ccccc1	rTrxR1 inhibitor 4.74µM
CC1=NN(c2ccccc2)C(=O)/C1=C/C=C/c1ccc(N(C)C)cc1	VDR inh 79µM
C/C1=C\[C@@H](O)C(C(C)C)C(OC(=O)c2ccc(O)cc2)C/C(C)=C/CC1 (some centres not stated)	none (no result: rTrxR1 inhibitor, TrxR1 substrate)
S=c1nc(-c2ccc(Cl)cc2)[nH][nH]1	none
O=C(Nc1cccc(Cl)c1)N1CCCC1	VDR inh 18µM
CC(=O)OCON[N+]([O-])=NC(C)C	rTrxR1 inhibitor 16µM! (no result: KAT2A inh)
Cc1cccc(-n2c(SCC(=O)NCc3ccco3)nnc2-c2ccco2)c1	none
COc1ccc(NC(=O)Cn2nc(C)c3nn(-c4ccc(Cl)cc4)c(C)c3c2=O)cc1	none
C[n+]1cccc2ccc3c(c21)OC(N)=C(C#N)C3c1ccccc1 (configuration not stated)	none
CCOC(=O)c1sc(=S)n(-c2cc(F)ccc2F)c1N	none
CCN(Cc1cccc(S(=O)(=O)O)c1)c1ccc(C(=C2C=CC(=[N+](CC)Cc3cccc(S(=O)(=O)O)c3)C=C2)c2ccccc2S(=O)(=O)[O-])cc1	none (no result: VDR inh, KAT2A inh)
CC/C=C\C/C=C\C/C=C\C/C=C\C/C=C\C/C=C\CCC(=O)NCC(=O)O	none (no result: KAT2A inh, rTrxR1 inhibitor, TrxR1 substrate)
COc1cc(OC)c(NC(=O)c2noc3c2CSc2ccccc2-3)cc1Cl	rTrxR1 inhibitor 7.08µM
O=C1NCCCc2c1oc1cc(Br)c(O)c(Br)c21	none
COc1cc2nc(N3CCOCC3)nc(NC(C)C)c2cc1OC	none (no result: VDR inh, KAT2A inh)
COc1ccc2nc(Nc3sc4c(c3C(N)=O)CCCC4)sc2c1	VDR inh inconclusive, rTrxR1 inhibitor 14µM
N#Cc1nc(-c2cccs2)oc1NCCCN1CCOCC1	KAT2A inh 35µM
CCc1ccc2occ(CC(=O)Nc3sc4c(c3C(=O)OC)CCC4)c2c1	none
CC(C)Cc1ccc(C(C)/C=C2/CCC(CN3CCCCC3)C2=O)cc1 (configuration not stated)	VDR inh inconclusive, rTrxR1 inhibitor 3.5µM (no result: KAT2A inh)
C=C1[C@@H](O)[C@H](Cc2ccccc2)N(Cc2ccccc2Br)S1(=O)=O	VDR inh inconclusive, rTrxR1 inhibitor 14µM (no result: KAT2A inh)

Source: PubChem
